Measured values as given in PubChem BioAssay AID1159580 (chemical genetic matrix, 2015).
Hit rate of the full screen: of about 5,500 compounds, about 2,000 (36%) were called active. Roughly 18% stayed inconclusive and do not appear here. Cut-off read from the data, not from the text of the source: active = normalized growth mostly below about 0.91 (no sharp cut-off); inconclusive = no clear call, values can overlap the other calls; inactive = mostly above about 0.92. The list shows a part of the results.

Experiment: chemical genetic growth profiling, strain panel (AID 1159580);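 note: tested at 20 µM; growth read once vehicle control cultures reached saturation at 30 °C; 1 = growth at the plate median or of vehicle wells; lower values mean less growth of the strain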
Details: growth OD

Measured: normalized growth

C[C@]12CCC3c4ccc(OC(=O)CCC(=O)O)cc4CCC3C1CCC2=O (stereo partly specified)
inactive: S. cerevisiae deletion strains, locus YAL013W, strain DEP1, hits give low values 0.981 | S. cerevisiae deletion strains, locus YBR021W, strain FUR4, hits give low values 0.85 | S. cerevisiae deletion strains, locus YBR229C, strain ROT2, hits give low values 1.01 | S. cerevisiae deletion strains, locus YCL029C, strain bik1, hits give low values 0.97 | S. cerevisiae deletion strains, locus YDL035C, strain GPR1, hits give low values 0.871 | S. cerevisiae deletion strains, locus YDL074C, strain BRE1, hits give low values 0.872 | S. cerevisiae deletion strains, locus YDL101C, strain DUN1, hits give low values 0.999 | S. cerevisiae deletion strains, locus YDL134C, strain PPH21, hits give low values 1 | S. cerevisiae deletion strains, locus YDL185W, strain tfp1, hits give low values 0.951 | S. cerevisiae deletion strains, locus YDR101C, strain arx1, hits give low values 0.984 | S. cerevisiae deletion strains, locus YDR150W, strain NUM1, hits give low values 0.998 | S. cerevisiae deletion strains, locus YDR318W, strain mcm21, hits give low values 0.926 | S. cerevisiae deletion strains, locus YDR388W, hits give low values 0.98 | S. cerevisiae deletion strains, locus YDR502C, strain sam2, hits give low values 0.933 | S. cerevisiae deletion strains, locus YEL061C, strain CIN8, hits give low values 1 | S. cerevisiae deletion strains, locus YER110C, hits give low values 0.965 | S. cerevisiae deletion strains, locus YER155C, strain BEM2, hits give low values 1.01 | S. cerevisiae deletion strains, locus YER167W, strain BCK2, hits give low values 0.944 | S. cerevisiae deletion strains, locus YGL078C, strain dbp3, hits give low values 1 | S. cerevisiae deletion strains, locus YGL248W, strain PDE1, hits give low values 1.01 | S. cerevisiae deletion strains, locus YGR078C, strain PAC10, hits give low values 0.949 | S. cerevisiae deletion strains, locus YGR135W, strain pre9, hits give low values 0.936 | S. cerevisiae deletion strains, locus YGR229C, strain SMI1, hits give low values 1.03 | S. cerevisiae deletion strains, locus YGR252W, strain gcn5, hits give low values 0.783 | S. cerevisiae deletion strains, locus YHR030C, strain SLT2, hits give low values 1 | S. cerevisiae deletion strains, locus YHR079C, strain IRE1 (second series), hits give low values 0.99 | S. cerevisiae deletion strains, locus YHR094C, strain hxt1, hits give low values 0.993 | S. cerevisiae deletion strains, locus YHR129C, strain ARP1, hits give low values 0.996 | S. cerevisiae deletion strains, locus YHR200W, strain rpn10, hits give low values 0.955 | S. cerevisiae deletion strains, locus YIL066C, strain RNR3, hits give low values 0.879 | S. cerevisiae deletion strains, locus YIL073C, strain SPO22, hits give low values 0.806 | S. cerevisiae deletion strains, locus YIL125W, strain kgd1, hits give low values 0.992 | S. cerevisiae deletion strains, locus YIR030C, strain dcg1, hits give low values 0.996 | S. cerevisiae deletion strains, locus YJL095W, strain BCK1, hits give low values 0.946 | S. cerevisiae deletion strains, locus YJL134W, strain LCB3, hits give low values 1.01 | S. cerevisiae deletion strains, locus YJL168C, strain set2, hits give low values 1 | S. cerevisiae deletion strains, locus YJL187C, strain SWE1 (second series), hits give low values 0.974 | S. cerevisiae deletion strains, locus YJR043C, strain POL32, hits give low values 0.911 | S. cerevisiae deletion strains, locus YJR075W, strain HOC1, hits give low values 0.968 | S. cerevisiae deletion strains, locus YKL009W, strain mrt4, hits give low values 0.884 | S. cerevisiae deletion strains, locus YKL068W, hits give low values 1 | S. cerevisiae deletion strains, locus YKL085W, strain MDH1 (second series), hits give low values 1.01 | S. cerevisiae deletion strains, locus YKL085W, strain MDH1, hits give low values 1.01 | S. cerevisiae deletion strains, locus YKL190W, strain CNB1, hits give low values 0.991 | S. cerevisiae deletion strains, locus YLR058C, strain SHM2, hits give low values 0.985 | S. cerevisiae deletion strains, locus YLR102C, strain apc9, hits give low values 1.01 | S. cerevisiae deletion strains, locus YLR268W, strain sec22, hits give low values 0.976 | S. cerevisiae deletion strains, locus YLR330W, strain CHS5, hits give low values 0.986 | S. cerevisiae deletion strains, locus YLR342W, strain FKS1 (second series), hits give low values 0.81 | S. cerevisiae deletion strains, locus YLR371W, strain rom2, hits give low values 0.97 | S. cerevisiae deletion strains, locus YLR418C, strain cdc73, hits give low values 0.914 | S. cerevisiae deletion strains, locus YML016C, strain PPZ1, hits give low values 0.985 | S. cerevisiae deletion strains, locus YML124C, strain tub3, hits give low values 1 | S. cerevisiae deletion strains, locus YMR078C, strain ctf18, hits give low values 0.965 | S. cerevisiae deletion strains, locus YMR223W, strain ubp8, hits give low values 0.914 | S. cerevisiae deletion strains, locus YMR263W, strain SAP30, hits give low values 0.971 | S. cerevisiae deletion strains, locus YMR307W, strain GAS1, hits give low values 0.91 | S. cerevisiae deletion strains, locus YNL067W, strain RPL9B, hits give low values 0.944 | S. cerevisiae deletion strains, locus YNL128W, strain TEP1, hits give low values 0.995 | S. cerevisiae deletion strains, locus YNL153C, strain GIM3, hits give low values 1 | S. cerevisiae deletion strains, locus YNL233W, strain BNI4, hits give low values 0.989 | S. cerevisiae deletion strains, locus YNL250W, strain rad50, hits give low values 0.952 | S. cerevisiae deletion strains, locus YNL271C, strain bni1, hits give low values 0.964 | S. cerevisiae deletion strains, locus YNL322C, strain KRE1, hits give low values 0.992 | S. cerevisiae deletion strains, locus YOL006C, strain TOP1, hits give low values 0.787 | S. cerevisiae deletion strains, locus YOL012C, strain htz1 1.6 | S. cerevisiae deletion strains, locus YOL147C, strain pex11, hits give low values 0.978 | S. cerevisiae deletion strains, locus YOR061W, strain CKA2, hits give low values 0.993 | S. cerevisiae deletion strains, locus YOR069W, strain VPS5, hits give low values 1 | S. cerevisiae deletion strains, locus YOR136W, strain idh2, hits give low values 0.995 | S. cerevisiae deletion strains, locus YOR144C, strain elg1, hits give low values 0.986 | S. cerevisiae deletion strains, locus YOR316C, strain cot1, hits give low values 0.997 | S. cerevisiae deletion strains, locus YPL055C, strain LGE1, hits give low values 0.874 | S. cerevisiae deletion strains, locus YPL241C, strain CIN2, hits give low values 1 | S. cerevisiae deletion strains, locus YPR119W, strain clb2, hits give low values 1.01 | S. cerevisiae deletion strains, locus YPR141C, strain kar3, hits give low values 0.997 | S. cerevisiae deletion strains, locus YPR163C, strain tif3, hits give low values 0.961 | S. cerevisiae deletion strains, locus YPR167C, strain met16, hits give low values 0.998 | S. cerevisiae deletion strains, strain wtn01, hits give low values 0.929 | S. cerevisiae strains, strain wild type, hits give low values 0.95
active: S. cerevisiae deletion strains, locus YDL192W, strain arf1, hits give low values 0.916 | S. cerevisiae deletion strains, locus YDR162C, strain NBP2, hits give low values 0.785 | S. cerevisiae deletion strains, locus YGL086W, strain mad1, hits give low values 0.922 | S. cerevisiae deletion strains, locus YKR001C, strain vps1, hits give low values 0.836 | S. cerevisiae deletion strains, locus YLR039C, strain RIC1, hits give low values 0.578 | S. cerevisiae deletion strains, locus YLR262C, strain YPT6, hits give low values 0.559 | S. cerevisiae deletion strains, locus YML032C, strain rad52, hits give low values 0.903 | S. cerevisiae deletion strains, locus YNL298W, strain CLA4, hits give low values 0.886 | S. cerevisiae deletion strains, locus YNL307C, strain MCK1, hits give low values 0.765 | S. cerevisiae deletion strains, locus YNR052C, strain pop2, hits give low values 0.873 | S. cerevisiae deletion strains, locus YOR184W, strain ser1, hits give low values 0.675
